Data on 34 compounds can be found in PubChem BioAssay (NCATS).

Molecules are shown by their SMILES. Results filed as inconclusive are left out. Calls of active or inactive are those of the source. Calls follow the shape of the dose curve; as a rule, active = well fitted cell-killing curve with a large enough effect; inconclusive = small, poorly fitted or top-dose-only effect, or effect the other way; inactive = no such curve, though single readings can be large or run the other way. Starred links: 1 amine or outer side, 2 acyl side, 3 side chain; linkers in the order of their positions; H or OH if unused. Positions of bridges follow the written chain, without caps; N, C: chain ends. Non-standard residues stand in square brackets, D forms with d. Residues, ends and D or L forms follow the SMILES beside them. Chains are numbered I, II in the order given. Actinocin(9to1) = Cc1c2oc3c(C)ccc(C(=O)[*:1])c3nc-2c(C(=O)[*:2])c(N)c1=O; NMeV = CN[CH](C(=O)O)C(C)C; Sar = CNCC(=O)O
Potency is read from the fitted curve at half-maximal effect.

One assay is described as follows: Quantitative High-Throughput drug screen in 47 multiple myeloma cell lines against the NCATS MIPE library collection: Delta47_JCRB cell viability assay (AID 1918925; also: nearly all actives have a fitted effect of over 45% in size;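 as to viability (% of DMSO): 0% = media-only wells and 100% = DMSO-only wells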). The note with it: Delta47 myeloma viability, CellTiter-Glo ATP, 48 h; series mostly up to 45.8 µM; viability (% of DMSO): at the top concentration. The essentials: (§1)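 Relative luminescence from CellTiter-Glo served as the viability signal, referenced to DMSO-treated (100%) and cell-free medium (0%) controls. Treatment lasted 48 hours at 37C with 500 cells per well.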
With `c1cc(CN2CCCNCCNCCCNCC2)ccc1CN1CCCNCCNCCCNCC1`, the “viability (% of DMSO)” value was 103% (inactive).

Turning to `CCN(C(=O)c1c(O)c2c(Cl)cccc2n(C)c1=O)c1ccccc1`, the “viability (% of DMSO)” value is 120% (inactive).

`CCCNC(=O)[C@H]1O[C@H]1C(=O)N[C@H](C(=O)N1CCC[C@@H]1C(=O)OC)C(C)CC` (stereo partly specified): the Potency is 13.2 µM (active).

As to `O=[N+]([O-])c1cn2c(n1)OC[C@@H](OCc1ccc(OC(F)(F)F)cc1)C2`, the “viability (% of DMSO)” value was 115% (inactive).

Consider `O=C(C=CC#Cc1cccc(NS(=O)(=O)c2ccccc2)c1)NO`, for which the Potency was 1.18 µM (active).

With `NS(=O)(=O)OC[C@@H]1C[C@@H](n2ccc3c(N[C@H]4CCc5ccccc54)ncnc32)C[C@H]1O`, the Potency was 0.526 µM (active).

As for `CCOC(=O)C=C[C@H](C[C@@H]1CCNC1=O)NC(=O)[C@@H](CC(=O)[C@@H](NC(=O)c1cc(C)on1)C(C)C)Cc1ccc(F)cc1`, the “viability (% of DMSO)” value is 110% (inactive).

As for `CO[C@@H]1[C@@H](O)[C@H](O)[C@@H](n2c3c(Cl)cccc3c3c4c(c5c6cccc(Cl)c6[nH]c5c32)C(=O)NC4=O)O[C@@H]1CO`, the Potency was 0.59 µM (active).

As for `CC(=O)OCC(=O)[C@@]12N=C(C)O[C@H]1C[C@H]1[C@@H]3CCC4=CC(=O)C=C[C@]4(C)[C@@H]3[C@@H](O)C[C@@]12C`, the “viability (% of DMSO)” value was 84.9% (inactive).

Take `O=S(=O)(O)CCSSCCS(=O)(=O)O`: the “viability (% of DMSO)” value was 130% (inactive).

As to `COc1cc(OC)c(C=CS(=O)(=O)Cc2ccc(OC)c(NCC(=O)O)c2)c(OC)c1`, the Potency is 0.148 µM (active).

On to `O=C(C=Cc1ccc(CN(CCO)CCc2c[nH]c3ccccc23)cc1)NO`, for which the Potency was 0.105 µM (active).

In the case of `O=C1CSC(=O)N1C(CCc1ccncc1)COc1ccc(-c2cccc([N+](=O)[O-])c2)cc1` (stereo unspecified), the Potency was 4.18 µM (active).

In the case of `COc1cc(OC)c(NC(=O)Nc2cc(C)on2)cc1Cl`, the “viability (% of DMSO)” value was 115% (inactive).

Consider `CC[C@]12C=CCN3CC[C@@]4(c5cc([C@@]6(C(=O)OC)C[C@H]7C[C@@H](C(C)(F)F)CN(Cc8c6[nH]c6ccccc86)C7)c(OC)cc5N(C)[C@H]4[C@@](O)(C(=O)OC)[C@H]1OC(C)=O)[C@@H]32`, for which the Potency was 0.0093 µM (active).

For the compound `C=C(C)[C@@H]1CC[C@]2(C(=O)O)CC[C@]3(C)[C@H](CC[C@@H]4[C@@]5(C)CC[C@H](O)C(C)(C)[C@@H]5CC[C@]43C)[C@@H]12`, the “viability (% of DMSO)” value is 98.1% (inactive).

The next assay is described as follows: Quantitative High-Throughput drug screen in 47 multiple myeloma cell lines against the NCATS MIPE library collection: EJM_DSMZ cell viability assay (AID 1918926; also: nearly all actives have a fitted effect of over 30% in size;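 as to viability, % of control: 100% = DMSO-only wells and 0% = media-only wells without cells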). Particulars: EJM myeloma cell viability, CellTiter-Glo ATP, 48 h; series mostly up to 45.8 µM; viability, % of control: at the top concentration. The essentials:
as §1
As for `N#Cc1cc(NC(=O)Nc2nnc(-c3ccncc3)s2)ccc1-c1cn[nH]c1`, the “viability, % of control” value was 121% (inactive).

Take `Cc1cnc(NC(=O)Nc2cc(Br)c(C)cc2OC[C@@H]2CNCCO2)cn1`: the Potency is 3.72 µM (active).

On to `CC(=O)O[C@H]1C[C@@H]2CC[C@H]3[C@H]4C[C@H]([N+]5(C)CCCCC5)[C@@H](OC(C)=O)[C@@]4(C)CC[C@@H]3[C@@]2(C)C[C@H]1[N+]1(C)CCCCC1`, for which the “viability, % of control” value is 109% (inactive).

Consider `CC(C)(C)[C@H](NC(=O)c1ccc(N)c(Cl)c1)C(=O)N1CCC[C@@H]1C(=O)N[C@H](C#N)CC(=O)O`, for which the viability, % of control was 97.8% [at 3.51 µM] (inactive).

Regarding `O=C1NC(=O)[C@@H](c2cn3c4c(cccc24)CCC3)[C@H]1c1c[nH]c2ccccc12`, the Potency was 20.9 µM (active).

On to `O=C(O)CCCCC(CCSCc1ccccc1)SCc1ccccc1` (stereo unspecified), for which the “viability, % of control” value was 109% (inactive).

On to `O=C(O)[C@H](CC(=O)N1C[C@@H]2CCCC[C@H]2C1)Cc1ccccc1`, for which the “viability, % of control” value is 104% (inactive).

As for `OCC(O)C(O)C(O)CO` (stereo unspecified), the “viability, % of control” value was 91.9% (inactive).

Regarding `Cc1c2oc3c(C)ccc(C(=O)NC4C(=O)NC(C(C)C)C(=O)N5CCCC5C(=O)N(C)CC(=O)N(C)C(C(C)C)C(=O)OC4C)c3nc-2c(C(=O)NC2C(=O)NC(C(C)C)C(=O)N3CCCC3C(=O)N(C)CC(=O)N(C)C(C(C)C)C(=O)OC2C)c(N)c1=O` (stereo unspecified) (I: TVP[Sar][NMeV] / II: TVP[Sar][NMeV]; ester I:1-I:C, II:1-II:C; linker I:N-II:N via Actinocin(9to1); configuration not given here), the “viability, % of control” value was 6.16% (inactive).

With `COC1=C2C[C@@H](C)C[C@H](OC)[C@@H](O)[C@@H](C)C=C(C)[C@H](OC(N)=O)[C@@H](OC)C=CC=C(C)C(=O)NC(=CC1=O)C2=O`, the Potency was 0.372 µM (active).

Consider `CC(=O)N1CCN(c2ccc(OCc3nn(C)c(C)c3-c3cccc4c(CCCOc5cccc6ccccc56)c(C(=O)O)n(Cc5cccnc5)c34)cc2)CC1`, for which the Potency was 0.105 µM (active).

As for `O=C1NC(O)CCN1[C@@H]1O[C@H](CO)[C@H](O)[C@H]1O` (stereo partly specified), the “viability, % of control” value is 106% (inactive).

On to `O=C1c2cccc(O)c2C(=O)c2c(O)cc(CO)cc21`, for which the “viability, % of control” value was 96.3% (inactive).

With `O=C1NC(=O)C(=Cc2ccc3nccc(-c4ccncc4)c3c2)S1`, the Potency was 0.662 µM (active).

On to `Cn1cc(C2=C(c3c4n(c5ccccc35)CCC(CN)C4)C(=O)NC2=O)c2ccccc21` (stereo unspecified), for which the Potency is 9.35 µM (active).

Consider `OCc1ccccc1O[C@@H]1O[C@H](CO)[C@H](O)[C@H](O)[C@H]1O`, for which the Potency is 10.5 µM (active).

`N#CC(=C(N)Sc1ccc(N)cc1)c1ccccc1C(F)(F)F`: the “viability, % of control” value is 90.3% (inactive).

Consider `CS[C@H]1SC[C@@H]2C(=O)N(C)[C@H](C(C)C)C(=O)OC[C@H](NC(=O)c3cnc4ccccc4n3)C(=O)N[C@H](C)C(=O)N(C)[C@@H]1C(=O)N(C)[C@H](C(C)C)C(=O)OC[C@H](NC(=O)c1cnc3ccccc3n1)C(=O)N[C@H](C)C(=O)N2C`, for which the Potency was 0.0059 µM (active).

Regarding `c1cc(CN2CCCNCCNCCCNCC2)ccc1CN1CCCNCCNCCCNCC1`, the “viability, % of control” value is 124% (inactive).

As to `CCN(C(=O)c1c(O)c2c(Cl)cccc2n(C)c1=O)c1ccccc1`, the “viability, % of control” value is 104% (inactive).

On to `O=[N+]([O-])c1cn2c(n1)OC[C@@H](OCc1ccc(OC(F)(F)F)cc1)C2`, for which the “viability, % of control” value was 92.1% (inactive).

For `O=C(C=CC#Cc1cccc(NS(=O)(=O)c2ccccc2)c1)NO`, the Potency is 5.9 µM (active).

Regarding `CCOC(=O)C=C[C@H](C[C@@H]1CCNC1=O)NC(=O)[C@@H](CC(=O)[C@@H](NC(=O)c1cc(C)on1)C(C)C)Cc1ccc(F)cc1`, the “viability, % of control” value is 125% (inactive).

On to `CO[C@@H]1[C@@H](O)[C@H](O)[C@@H](n2c3c(Cl)cccc3c3c4c(c5c6cccc(Cl)c6[nH]c5c32)C(=O)NC4=O)O[C@@H]1CO`, for which the Potency is 2.64 µM (active).

On to `CC(=O)OCC(=O)[C@@]12N=C(C)O[C@H]1C[C@H]1[C@@H]3CCC4=CC(=O)C=C[C@]4(C)[C@@H]3[C@@H](O)C[C@@]12C`, for which the “viability, % of control” value is 98% (inactive).

Regarding `O=S(=O)(O)CCSSCCS(=O)(=O)O`, the “viability, % of control” value is 99.6% (inactive).

Consider `O=C(C=Cc1ccc(CN(CCO)CCc2c[nH]c3ccccc23)cc1)NO`, for which the Potency was 0.235 µM (active).

On to `O=C1CSC(=O)N1C(CCc1ccncc1)COc1ccc(-c2cccc([N+](=O)[O-])c2)cc1` (stereo unspecified), for which the Potency was 0.935 µM (active).

With `CC[C@]12C=CCN3CC[C@@]4(c5cc([C@@]6(C(=O)OC)C[C@H]7C[C@@H](C(C)(F)F)CN(Cc8c6[nH]c6ccccc86)C7)c(OC)cc5N(C)[C@H]4[C@@](O)(C(=O)OC)[C@H]1OC(C)=O)[C@@H]32`, the Potency is 0.118 µM (active).

As for `C=C(C)[C@@H]1CC[C@]2(C(=O)O)CC[C@]3(C)[C@H](CC[C@@H]4[C@@]5(C)CC[C@H](O)C(C)(C)[C@@H]5CC[C@]43C)[C@@H]12`, the “viability, % of control” value was 98.7% (inactive).
